Shown are actives, neighbours in structure and some others; about 8% of the full set was active somewhere.
LASV entry inh: qHTS for Inhibitors of binding or entry into cells for Lassa Virus; AID 540256, 2011; Potency, µM (top dose mostly 37.9 µM), for the others: top-dose activity change, negative = inhibition, actives largely listed as inhibitors; 1.2% of 300,000 active; Lassa virus pseudotype entry inhibition, cell reporter; calls by dose curve; tested in HEK293 cells; also: potency is read from the fitted curve at half-maximal effect; % is scaled to controls: 0 for no effect and ±100 for the full control effect; nearly all actives have a fitted effect of over 50% in size
HCMV inh: qHTS Assay for inhibitors of the human cytomegalovirus (HCMV). AID 1259415, 2018. 4.5% of 410,000 active. activity change, negative = inhibition, % at 57.5 µM. HFF cells, HCMV-luciferase reporter, 72 h; stronger effect = lower value; in the data active = activity change below about -60%; inconclusive = no clear call, values can overlap the other calls; inactive = above about -39%; also: % is scaled to controls: 0 for no effect and ±100 for the full control effect
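Human foreskin fibroblasts infected with luciferase-reporter HCMV at MOI 1 PFU/cell, compounds at two doses. Luciferase measured 72 h post infection; normalized to buffer-only basal and Salinomycin (10uM) controls.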
FMDV antiviral: High Throughput Screening for Foot and Mouth Disease Virus Antivirals; FMDV antiviral cell-based qHTS; Potency, µM (highest dose often 57.9 µM), for inactives: at the top dose activity change, negative = inhibition, hits mostly inhibitors; 1.2% of 410,000 active; AID 1159524, 2015; calls by dose curve; tested in HEK293T cells; also: read-out not given here; potency is read from the fitted curve at half-maximal effect; % is scaled to controls: 0 for no effect and ±100 for the full control effect; nearly all actives have a fitted effect of over 45% in size
HCV inhibitor: qHTS Assay for Inhibitors of Hepatitis C Virus (HCV). Huh7.5.1 HCVcc-Cre infection, luciferase reporter, 44 h. Potency, µM (titrated, usually from 41.8 µM), for the others: at the top dose activity change, negative = inhibition, most hits filed as inhibitors. 3.4% of 340,000 active; active = well fitted inhibition curve with a large enough effect; inconclusive = small, poorly fitted or top-dose-only effect, or another doubt; inactive = no such curve, though single readings can be large or run the other way; also: potency is read from the fitted curve at half-maximal effect; % is scaled to controls: 0 for no effect and ±100 for the full control effect
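HCVcc-Cre virus at an moi near 0.5 was added right after compound to cells cultured 4 h from seeding (1,000 cells/well). Luciferase activity was determined 44 h later, 15 min after substrate addition at RT.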
MARV entry inh: qHTS for inhibitors of binding or entry into cells for Marburg Virus; Marburg virus pseudotyped entry inhibition, cell reporter; Potency, µM (titrated, usually from 37.8 µM), without a hit: at the highest dose activity change, negative = inhibition, hits mostly inhibitors; 1.8% of 300,000 active; AID 540276, 2011; calls by dose curve; tested in HEK293 cells; also: potency is read from the fitted curve at half-maximal effect; % is scaled to controls: 0 for no effect and ±100 for the full control effect
SARS PLP yeast: qHTS of Yeast-based Assay for SARS-CoV PLP; S. cerevisiae expressing SARS-CoV PLpro, growth rescue; 0.19% of 330,000 active; Potency, µM (titrated, usually from 32.9 µM), inactives show at the top dose activity, positive = growth rescue, hits mostly activators; calls by dose curve; also: potency is read from the fitted curve at half-maximal effect; 0% is about no effect; nearly all actives have a fitted effect of over 55% in size
* hit, by the source's call; ? = inconclusive; . = no result shown; [ ] = another dose, or the depositor's remark.

SMILES | LASV entry inh | HCMV inh | FMDV antiviral | HCV inhibitor | MARV entry inh | SARS PLP yeast
OCCCc1cn(Cc2ccccc2)c2ccccc12 | 12% | 20 | -1% | -1% | 2% | -7%
CC(C)CN(C(=O)COC(=O)C12CC3CC(CC(O)(C3)C1)C2)c1c(N)n(Cc2ccccc2)c(=O)[nH]c1=O | . | ? | -2% | . | . | .
COc1ccc(C(C)=O)cc1COC(=O)c1ccc2c(c1)OCCO2 | . | -15 | -16% | 11µM* | . | 2%
CCCCNCCOCCSc1ccc(Cl)cc1 | -18% | 11 | -16% | 7.9µM* | ? | 1%
O=C(CCCN1C(=O)c2cccc3cccc(c23)C1=O)N1CCN(c2ccccc2O)CC1 | 7.9µM* | 2 | -23% | -20% | ? | -7%
COC1CCCCC1C1CCN(C(=O)c2ccco2)CC1 (stereo not given) | . | . | . | . | -4%[14.2 µM] | .
COc1ccc(N(Cc2ccccc2)C(=O)c2nc(SC)ncc2Cl)cc1 | -24%[46.1 µM] | -21 | 0% | . | ? | .
CCc1ccc(OCC(=O)N(Cc2ccco2)Cc2ccccc2Cl)cc1 | 2%[46.1 µM] | ? | -24% | . | -30%[46.1 µM] | .
CCOC(=O)c1ccc(NS(=O)(=O)c2cc(Br)cc3c2N(C(C)=O)C(C)C3)cc1 (stereo not given) | -9%[46.1 µM] | -29 | 25% | . | -19%[46.1 µM] | .
COc1ccc(C(=O)/C=C/c2ccc(OC)c(O)c2)c(F)c1 | -27% | ? | 0% | 14µM* | ? | -91%
CCN(Cc1ccncc1)Cc1ccc2c(c1)CN(C(=O)c1ccccc1-n1cccn1)CCO2 | . | . | -10% | . | . | .
CC1CCN(c2nc(NCc3ccco3)nc(N)c2[N+](=O)[O-])CC1 | ? | -17 | ? | ? | -19% | -23%
COc1ccc(CCNC(=O)CCCn2c(=O)c3ccccc3n(CC(=O)Nc3cccc(C)c3)c2=O)cc1OC | 2%[46.1 µM] | -8 | -13% | . | -7%[46.1 µM] | .
O=C1c2ccccc2C(=O)c2ccccc21 | . | . | 1% | . | . | .
CNC(=S)SCCOc1ccccc1C | 11% | -69* | 40% | 39% | 0% | ?
COc1cc(Br)cc(/C=N/N(CCO)C2=NS(=O)(=O)c3ccccc32)c1OC | -28%[46.1 µM] | 58 | ? | ? | 4µM* | 7%
Cc1ccc(NC(=O)c2c(C)nc3sc(C(=O)Nc4ccc(F)cc4)c(N)c3c2-c2ccc(C)o2)c(C)c1 | 3%[46.1 µM] | 12 | -9% | . | ? | .
CCCn1nc(C(=O)Nc2nc(-c3ccccn3)cs2)c2ccccc2c1=O | . | 28 | ? | 5µM* | . | 0%
CCN1CCN(c2ccc(S(=O)(=O)N3CCCCC3)cc2NC(=O)c2ccccc2)CC1 | -7%[46.1 µM] | 27 | -5% | 9% | -6% | 1%
CCCCCCCCCCCCCCCC(=O)NC[C@@H](COP(=O)([O-])OCC[N+](C)(C)C)OCC | . | . | . | . | 6.5µM* | .
CC1=CC(C)(C)Nc2ccc(OC(=O)c3ccco3)cc21 | ? | -82* | . | ? | ? | -9%
Cc1cc(C)cc(-c2cc3c(c(-c4c(O)c(-c5cc(C)cc(C)c5)cc5c4CCCC5)c2O)CCCC3)c1 | . | . | . | . | -13%[14.2 µM] | .
Cc1ccnc(N2C(=O)c3cccc4c([N+](=O)[O-])ccc(c34)C2=O)c1 | ? | 58 | ? | 11µM* | 21µM* | -38%
N#Cc1c(C(F)(F)F)cc(-c2ccccc2)nc1SCCN1CCOCC1 | -26% | 112 | . | 7.9µM* | ? | -3%
Cc1ccnc(NC(=O)CCCc2c[nH]c3ccccc23)c1 | 0%[46.1 µM] | -101* | 11% | -14% | 11%[46.1 µM] | 3%
SMILES | LASV entry inh | HCMV inh | FMDV antiviral | HCV inhibitor | MARV entry inh | SARS PLP yeast
CCc1cnc2c(c1SCC(=O)c1ccc(OC)cc1)c(=O)n(C)c(=O)n2C | ? | -6 | 28µM* | . | . | .
O=C(Nc1cccc(S(=O)(=O)N2CCCC2)c1)c1cccnc1 | 14%[46.1 µM] | 14 | -17% | -4% | ? | -2%
CCn1c(SCc2ccc(F)cc2Cl)nc(=O)c2c(C(=O)OC)cc(C3CC3)nc21 | ? | -3 | ? | . | . | .
C[C@H](N)CCP(=O)(O)O | . | . | -25% | . | . | .
COc1cc(/C=C2/SC(=O)NC2=O)ccc1Oc1ccc([N+](=O)[O-])cc1[N+](=O)[O-] | . | -35 | ? | -7% | 1% | -1%
Nc1ccc(S(=O)(=O)N2CCc3ccccc32)cc1 | 20% | 47 | 3% | 8% | ? | 0%
O=C(CNc1cccc([N+](=O)[O-])c1)N/N=C/c1ccc(F)cc1 | -6%[46.1 µM] | -63* | -3% | -5% | ? | -4%
O=C(CCCn1c(=O)[nH]c2ccc(Br)cc2c1=O)N1CCN(c2cccc(Cl)c2)CC1 | -25%[46.1 µM] | -100* | -1% | . | ? | .
Cc1ccc(Nc2sc(C(=O)c3ccccc3)c(N)c2S(=O)(=O)c2ccccc2)cc1Cl | ? | 16 | -23% | . | -25%[46.1 µM] | .
COc1ccccc1CNCC(=O)Nc1cc(S(=O)(=O)N2CCOCC2)ccc1Cl | ? | -21 | 25µM* | ? | ? | 3%
CC1(C(=O)Nc2cccc(OC(F)(F)F)c2)Cc2c(-c3ccc4c(c3)OCO4)ccnc2O1 (stereo not given) | . | -60* | -1% | . | . | .
O=C(Nc1ccccc1)NC1CC2CCC(C1)N2 (stereo not given) | 1% | 13 | -14% | 3% | 1% | -8%
COCCNc1nc(-c2ccc(OC)cc2)c(-c2ccc(OC)cc2)s1 | -28% | -69* | -22% | ? | ? | -1%
CC(C)OC(=O)c1c(-c2ccc(C(C)C)cc2)csc1NC(=O)C1CCCO1 (stereo not given) | 5.6µM* | -23 | ? | -19% | ? | 1%
O=C(CCCC(=O)NN=Cc1ccccc1Cl)NN=Cc1ccccc1Cl | 5% | 8 | -13% | -25% | 2% | .
CCc1ccc(CNC(=O)CCCn2ccc3cc(S(=O)(=O)N4CCCC4)ccc32)cc1 | ? | -89* | -32% | . | . | .
CSc1ncc2c(n1)-c1ccccc1N(Cc1ccccc1)S2(=O)=O | 7%[46.1 µM] | 9 | -26% | . | . | .
C=CC[C@H](CC(=O)N(CCO)Cc1ccccc1)C(=O)N[C@@H](COC(=O)[C@@H](CC=C)Cc1ccc(F)cc1)Cc1c[nH]c2ccccc12 | . | 32 | ? | 22µM* | . | 3%

High-throughput results deposited in PubChem by National Center for Advancing Translational Sciences (NCATS).
